Results on 40 sequences are retold here after the supplement of paper PMC6555819.

The test system of this experiment is LXRb:RXRa (NR concentration 270 nM, RXRa partner concentration 90 nM). The experiment is described as follows: PBM binding z-score (relative to random genomic background probes); higher = stronger binding; sequences stand for … in GC…GCGATTGACAGCGTAGAATGAAGG
How it is done:
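Protein-binding microarray (Agilent 4x180K custom design, double-stranded 60-nt probes: 5' GC cap, 34-nt variable region, 24-nt constant primer region; full probe sequence given). Purified or IVT nuclear receptor:RXRα heterodimers (3:1 NR:RXRα, mostly 270:90 nM) or homodimers were incubated for 1 h in PBS with 2% milk and no ligand, then detected with Alexa488 antibodies. Fluorescence from o1-orientation probes (~5 replicates averaged) was converted to z-scores against 500 random hg19 background probes. Variable regions are seed direct-repeat (DR0–DR5) sites, all their single-nucleotide variants and half-site ablations.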
Regarding AATAAAGGGTCATCGTAGGCCAGAGTACGCACAG, the PBM binding z-score stood at 5.46.

Regarding GCTGCTAGGTCAACTGATGGTCAACTAAAGCTCG, the PBM binding z-score was found to be 2.47.

CACACTAGGTCACAGAGGTCAAAGTCCGTGCGTA yielded a PBM binding z-score of 6.24.

Turning to ACTTACGGCTCAACGAGGTTATAGCACGCGTATA, the PBM binding z-score is 0.741.

For the sequence CGTCCAAGGTCACGGTCAGTGAAAGAGACTCGAA, the PBM binding z-score stood at 4.76.

In turn, TCTTGTAGATCAATAGAAGTTAAGAAAGTGCGCT registered a PBM binding z-score of 0.436.

Regarding AATACAGGGTCATCTTAGGCCAGAGTACGCACAG, the PBM binding z-score amounted to 5.12.

Sequence CCTTACGGGTCACGAGGTCATAGCACGACGAGCG registered a PBM binding z-score of 5.05.

In turn, CGTCAAAGTTCAACTAAGGTTACGTAAAGCACGC gave a PBM binding z-score of 5.4.

Sequence TGTATGAGGTTAAAGATCAGGGAACGTGGCGTCG came in with a PBM binding z-score of 2.16.

In turn, CGAACTAGGTCAAGGACAGTAAATCTCCGCACGC showed a PBM binding z-score of 1.45.

For the sequence CCAACTGGGCCAAAAAGGTCATTGATGCCGATAA, the PBM binding z-score came to 4.36.

CGTCCAAGGTCAATGCTAGATCAGTGAAAGCATT registered a PBM binding z-score of 3.56.

For CCTACTGGGCCATTCAGAGGTCAATGATCATATG, the PBM binding z-score turned out to be 3.64.

On to CCTACTGGGCCAAAGGTGATTGATTCCAATGCTC, for which the PBM binding z-score stood at 0.206.

As to CCTCGGAGGACAGAAGGTCAAAGCTGTCCGCTTT, the PBM binding z-score was 3.1.

TAGCCTAGGTCATTCAGGGGCCACTATAGAAAGC showed a PBM binding z-score of 3.38.

As to CCTCGGAGGTCAACAGGAGGTCAGAGCTGCCAGA, the PBM binding z-score is 5.75.

In turn, CCTCGGAGGACAACAGGAGGTCATAGCTGCCAGA came in with a PBM binding z-score of 3.15.

In the case of CCTTACGGGTCCCTCCAGGTTATAGCATCGGAGT, the PBM binding z-score was -0.459.

Regarding CGCACTAGGTCATCCAGGACAGTGAATACATTGA, the PBM binding z-score came to 2.21.

CAAACTAGGTCAAGAGGTCAAAGTTCGCTTCCCG gave a PBM binding z-score of 6.05.

As for CCTACTGGGCCAAAGAGGTCATTGATGCCGATAA, the PBM binding z-score came out at 3.65.

Sequence TAGCCTAAGTCATGCGGGCCAGTATAGTGTCGGC displayed a PBM binding z-score of -0.501.

Sequence GGAACGAGGGCATTCGAGTTCATAGCATGGCGAT returned a PBM binding z-score of 3.44.

In turn, GTTACAGGGTCAAGGCCAGAGTACGCGTATTGAT yielded a PBM binding z-score of 3.64.

Sequence CCTACTGGGCCAAAAAGTTCATTGATGCCGATAA registered a PBM binding z-score of 1.09.

The sequence GCTGCTAGTTCAACTGATGGTCAGCTAAAGCTCG gave a PBM binding z-score of 0.0556.

The sequence TCTCGGAGGACACAAAGGTCAGAGCTTTCCAGAG registered a PBM binding z-score of 3.15.

Consider AGTCAAAGTTGAGGACGAGGTAACGTAAAGCACG, for which the PBM binding z-score is -0.0986.

Regarding GCTGCGAGGTCAACTGATGGTCAGCTAAAGCTCG, the PBM binding z-score was determined as 5.07.

In turn, ATATGTAGGTTAGGGTCAGTCAGAAAGTAGGGAA showed a PBM binding z-score of 3.

In the case of AATACAAGGTCATCGTAGGCCAGAGTACGCACAG, the PBM binding z-score came out at 5.13.

On to CGAACTACGTCATCCAGGACAGTGAATACATTGA, for which the PBM binding z-score is -0.00555.

In the case of AATACAGGGTAACTAGGCCAGAGTAGGTACGAAT, the PBM binding z-score was 0.0448.

For TAGCCTAGGTCATGCGGCCCAGTATAGTGTCGGC, the PBM binding z-score was found to be 1.69.

CGTCTAAGGTCATAGGAGGTCAGTGAAGACAGAT: the PBM binding z-score came to 6.9.

CTATGTAGGTTAAGGGAGTCATTCAGTTTGAAAG: the PBM binding z-score amounted to 0.642.

As to ACTTACGGGTCTACGAGGTTATAGCACGCGTATA, the PBM binding z-score amounted to 0.819.

In the case of AATACAGGGTGACTAGGCCAGAGTAGGTACGAAT, the PBM binding z-score turned out to be 0.204.
